Screening results as filed in PubChem.
HIF-2a inh: inhibitors of HIF-2a | 786-0 RCC cells HIF-2a reporter, luciferase luminescence, overnight | inhibition, % at 18.8 µM | 0.72% of 360,000 active | AID 624352;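 active = inhibition of the luminescence signal of 40% or more relative to plate controls, in a single-dose primary screen at 18.75 µM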
KKLEB tox: reduces viability of KKLEB cystic fibrosis airway cells; KKLEB CF airway cells viability, ATPlite luminescence, overnight; active compounds read low; cells stimulated with P. aeruginosa culture filtrate; activity change (cytotoxicity), % at 5 µM; 0.36% of 360,000 active;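 active = corrected activity change at or below -50% at 5 µM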
Peg3 prom inh: Peg3 promoter activity inhibition; HeLa PEG-Prom luciferase reporter, luminescence, overnight; inhibition, % at 20 µM; 1.7% of 360,000 active;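 active = inhibition of at least 50% at 20 µM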
TWEAK Fn14 block: inhibitors of TWEAK-Fn14 interaction signaling. TWEAK-stimulated Fn14 reporter cells, luciferase luminescence, 8 h. inhibition, % at 10 µM. 2% of 360,000 active. AID 1159606; in the data active = inhibition above about 50%
TROY signal inh: TROY signaling inhibition | 0.98% of 360,000 active | inhibition, % at 10 µM | Q293 LMP1-TROYcd NF-kB luciferase reporter, 4 h | AID 1347056;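 active = compounds whose plate-normalised and pattern-corrected inhibition of the luciferase reporter signal at the single screening dose is 50% or more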
CF NFkB block: blocks PAF-induced NF-kB reporter in cystic fibrosis cells; KKLEB NF-kB-GFP reporter, GFP fluorescence overnight; inhibition, % at 5 µM; 0.86% of 360,000 active;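 active = at least 50% inhibition at 5 µM, scaled per plate between neutral and stimulator controls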;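 also: PAF is a Pseudomonas aeruginosa culture filtrate used as stimulus; plate controls were PAF-stimulated DMSO wells for no effect and unstimulated DMSO wells for full effect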
Active calls of the source: *. A selection: hits, their analogues and other compounds. The true share with any hit is near 4%.

SMILES	HIF-2a inh	KKLEB tox	Peg3 prom inh	TWEAK Fn14 block	TROY signal inh	CF NFkB block
CN1CCN(c2ccc(Nc3ccnc4cc(Cl)ccc34)cc2)CC1	0.5	-5.5	60.7*	1.5	-10.5	-48.8
COc1ccc(C(=O)CSC(=S)N2CCCCC2)cc1	-218.1	-24.4	-146.3	60.4*	12.4	7.2
CCOc1ncccc1C(=O)NCC(c1ccco1)N1CCCCC1 (centres undefined)	9.0	-23.9	-4.2	31.3	-6.2	20.6
CC(=O)c1ccc(NS(=O)(=O)c2cccc(C(=O)Nc3ccccc3C(=O)O)c2)cc1	4.8	-3.1	12.3	81.7*	12.9	-5.9
O=c1oc2ccccc2cc1-c1ccccc1	-219.7	6.0	-179.7	-12.5	-63.8	-5.5
Cc1cc(NC(=O)CSCC(=O)Nc2nc3ccccc3s2)no1	-36.6	18.3	-28.0	15.4	21.0	-16.0
COc1cc(Cl)c(NS(=O)(=O)c2ccc(-c3ccc(=O)[nH]n3)o2)c(OC)c1	3.6	-12.9	7.9	-2.8	1.5	12.8
Cc1ccccc1NC(=O)C(C)Sc1nnc(-c2ccncc2)n1CC1CCCO1 (centres undefined)	0.9	-3.0	-0.8	4.4	-2.4	0.5
COCCCNC(=O)c1cc(-c2cccnc2)nc2ccccc12	5.9	-25.9	8.4	30.2	56.9*	-12.9
Cc1coc2c1C(=O)C(=O)c1c-2ccc2c1CCCC2(C)C	-44.9	-16.3	69.0*	32.8	37.2	69.7*
CN(C)c1ccc(/C=C(\Cl)c2nc3ccccc3s2)cc1	24.8	-27.7	34.5	91.5*	73.1*	-21.3
COc1ccc(S(=O)(=O)N2CCC(NC(=O)C3CCCCC3)CC2)cc1	5.5	1.3	7.7	80.4*	-13.9	-10.0
Cc1cc(NC(=O)CSc2cn(CCNC(=O)c3ccccc3)c3ccccc23)no1	-20.0	14.7	-4.2	32.1	15.4	-2.5
C=C1C(=O)[C@]23C[C@H]1CCC2[C@@]1(C)C(C[C@@H]3O)[C@](C)(C(=O)OC)CC[C@@H]1OC(C)=O (some centres undefined)	97.7*	-100.5*	102.2*	96.2*	37.1	89.3*
COc1cc2cc3c(N)c(C(=O)NCc4ccco4)sc3nc2cc1OC	-8.8	-6.8	-67.1	3.1	-8.7	-5.2
O=C(NC(=S)Nc1ccc(S(=O)(=O)NC2CCCCC2)cc1)c1cccs1	16.2	8.6	3.9	52.6*	16.5	12.2
O=C(Nc1cccc(S(=O)(=O)N2CCCCCC2)c1)c1cc(=O)c2ccccc2o1	20.4	-3.6	28.0	62.5*	20.2	17.4
CCn1c(SCC(=O)N/N=C/c2ccc(C)o2)nnc1-c1ccc(C(C)(C)C)cc1	-13.2	-2.1	2.8	27.4	3.2	-2.9
CC(=O)N(c1ccc2oc(=O)sc2c1)S(=O)(=O)c1ccccc1	-0.3	26.1	-15.1	0.6	12.3	-10.7
CC(=O)Nc1cc(N=Cc2ccc(O)cc2O)c(Cl)cc1Cl	12.0	11.2	27.6	98.7*	29.6	27.5
O=C(NCC1CCCN(Cc2ccc3nonc3c2)C1)c1cccc(C(F)(F)F)c1 (centres undefined)	11.6	-2.6	50.8*	15.2	-0.3	-10.3
O=C(NC1CCN(S(=O)(=O)c2ccccc2C(F)(F)F)CC1)c1ccco1	10.1	2.3	9.4	56.2*	0.0	1.0
COc1ccccc1NC(=O)NC1CCS(=O)(=O)C1 (centres undefined)	4.8	-0.3	-0.9	-0.3	-9.7	-9.1
COC(=O)c1sc(N2C(=O)c3oc4ccccc4c(=O)c3C2c2cccc(O)c2)nc1C (centres undefined)	11.3	-0.9	52.2*	-6.2	17.3	0.4
CC(C)(C)NC(=O)CCN(/N=C/c1ccccc1O)C1=NS(=O)(=O)c2ccccc21	25.0	0.2	32.5	7.0	14.3	1.9
Cn1c(=NC(=O)c2ccco2)sc2ccccc21	-184.3	-6.4	-166.9	19.5	-2.6	-9.1
CCOC(=O)C1CCCN(C(=O)c2cc(S(=O)(=O)N3CCCCC3)c[nH]2)C1 (centres undefined)	9.6	1.6	20.5	3.8	6.1	-16.9
CCC(=O)N(C1=C(NC)C(=O)c2ccccc2C1=O)C(C)C	9.4	0.1	30.4	61.0*	17.9	5.9
Oc1ccc(Cl)cc1Sc1cc(Cl)ccc1O	9.8	10.2	71.3*	72.7*	62.2*	63.4*
